Experimental data as given in PubChem BioAssay (NCATS).
Results filed as inconclusive are left out. Where a call stands in place of a potency, no number is given. Unmarked numbers belong to inactive results. Activity calls are given as the source filed them. Calls follow the shape of the dose curve; as a rule, active = well fitted curve in the direction sought with a large enough effect; inconclusive = small, poorly fitted or top-dose-only effect, or another doubt; inactive = no such curve, though single readings can be large; an effect the other way counts as inactive or inconclusive. Numbered stars: 1 amine (or outer) side, 2 acyl side, 3 side chain; on linkers, the order of the positions; unused ones are H or OH. Bridge positions count the residues as written; N and C are the ends. Square brackets hold non-standard residues; d marks the D form. Peptide text beside a SMILES is read from it. I, II: the chains in the order shown. Actinocin(9to1) = Cc1c2oc3c(C)ccc(C(=O)[*:1])c3nc-2c(C(=O)[*:2])c(N)c1=O; NMeV = CN[C@H](C(=O)O)C(C)C; Sar = CNCC(=O)O

Assays:
UISO = assay: qHTS assay to identify novel small-molecules to repurpose for Merkel cell carcinoma treatment (AID 1296009); conditions: MCC and control cell lines, CellTiter-Glo viability, 72 h; series mostly up to 46 µM; also: nearly all actives have a fitted effect of over 60% in size; also: potency is read from the fitted curve at half-maximal effect
Outline: (§1)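 Dose-response viability screen; 72 hr exposure at 37 degree celsius; CellTiter-Glo added, 10 min room temperature, luminescence read; RLUs scaled between no-cell and DMSO wells.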

WaGa = assay: as above; conditions: MCC and control cell lines, CellTiter-Glo viability, 72 h; series mostly up to 46 µM
Outline: as §1

C33A = assay: Primary qHTS to identify gynecologic anti-cancer compounds using libraries of approved drugs and bioactive compounds (AID 1345084); conditions: Gynecologic cancer cell panel viability, ATPlite luminescence, 48 h; series mostly up to 57.5 µM; also: nearly all actives have a fitted effect of over 55% in size
Outline: (§2)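 ATP-based viability (ATPlite), 1,000 cells/well, 16 h pre-incubation, 48 h compound at 37 C, 5% CO2, 15 min RT before read.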

CAOV3 = assay: as above; conditions: Gynecologic cancer cell panel viability, ATPlite luminescence, 48 h; series mostly up to 57.5 µM
Outline: as §2

CASKI = assay: as above; conditions: Gynecologic cancer cell panel viability, ATPlite luminescence, 48 h; series mostly up to 57.5 µM
Outline: as §2

Es-2 = assay: as above; conditions: Gynecologic cancer cell panel viability, ATPlite luminescence, 48 h; series mostly up to 57.5 µM
Outline: as §2

HeLa = assay: as above; conditions: Gynecologic cancer cell panel viability, ATPlite luminescence, 48 h; series mostly up to 57.5 µM
Outline: as §2

Hek293T = assay: as above; conditions: Gynecologic cancer cell panel viability, ATPlite luminescence, 48 h, control line for the selectivity index; series mostly up to 57.5 µM
Outline: as §2

JEG-3 = assay: as above; conditions: Gynecologic cancer cell panel viability, ATPlite luminescence, 48 h; series mostly up to 57.5 µM
Outline: as §2

OV90 = assay: as above; conditions: Gynecologic cancer cell panel viability, ATPlite luminescence, 48 h; series mostly up to 57.5 µM
Outline: as §2

Structure (SMILES): CC(Cc1cccc(C(F)(F)F)c1)NCCOC(=O)c1ccccc1 (stereo not drawn)
- Potency (UISO): inactive
- Potency (WaGa): inactive
- Potency (C33A): inactive
- Potency (CAOV3): inactive
- Potency (CASKI): inactive
- Potency (Es-2): inactive
- Potency (HeLa): inactive
- Potency (Hek293T): inactive
- Potency (JEG-3): inactive
- Potency (OV90): inactive

Structure (SMILES): C=CCc1ccc(O)c(OC)c1
- Potency (UISO): inactive
- Potency (WaGa): inactive
- Potency (C33A): inactive
- Potency (CAOV3): inactive
- Potency (CASKI): inactive
- Potency (Es-2): inactive
- Potency (HeLa): inactive
- Potency (Hek293T): inactive
- Potency (JEG-3): inactive
- Potency (OV90): inactive

Structure (SMILES): NCCC(O)(P(=O)(O)O)P(=O)(O)O
- Potency (UISO): inactive
- Potency (WaGa): inactive
- Potency (C33A): inactive
- Potency (CAOV3): inactive
- Potency (CASKI): inactive
- Potency (Es-2): inactive
- Potency (HeLa): inactive
- Potency (Hek293T): inactive
- Potency (JEG-3): inactive
- Potency (OV90): inactive

Structure (SMILES): NC(=O)CC[C@@H]1NC(=O)[C@H](Cc2ccccc2)NC(=O)[C@H](Cc2ccc(O)cc2)NC(=O)CCSSC[C@@H](C(=O)N2CCC[C@H]2C(=O)N[C@@H](CCCN=C(N)N)C(=O)NCC(N)=O)NC(=O)[C@H](CC(N)=O)NC1=O
- Potency (UISO): inactive
- Potency (WaGa): inactive
- Potency (C33A): inactive
- Potency (CAOV3): inactive
- Potency (CASKI): inactive
- Potency (Es-2): inactive
- Potency (HeLa): inactive
- Potency (Hek293T): inactive
- Potency (JEG-3): inactive
- Potency (OV90): inactive

Structure (SMILES): CCCCN1CCCC1C(=O)Nc1c(C)cc(C)cc1C (stereo not drawn)
- Potency (UISO): inactive
- Potency (WaGa): inactive
- Potency (C33A): inactive
- Potency (CAOV3): inactive
- Potency (CASKI): inactive
- Potency (Es-2): inactive
- Potency (HeLa): inactive
- Potency (Hek293T): inactive
- Potency (JEG-3): inactive

Structure (SMILES): CC(=O)O[C@]1(C(C)=O)CC[C@H]2[C@@H]3C[C@H](C)C4=CC(=O)CC[C@]4(C)[C@H]3CC[C@@]21C
- Potency (UISO): inactive
- Potency (WaGa): inactive
- Potency (C33A): inactive
- Potency (CAOV3): inactive
- Potency (CASKI): inactive
- Potency (Es-2): inactive
- Potency (HeLa): inactive
- Potency (Hek293T): inactive
- Potency (JEG-3): inactive
- Potency (OV90): inactive

Structure (SMILES): Cc1c2oc3c(C)ccc(C(=O)N[C@@H]4C(=O)N[C@H](C(C)C)C(=O)N5CCC[C@H]5C(=O)N(C)CC(=O)N(C)[C@@H](C(C)C)C(=O)O[C@@H]4C)c3nc-2c(C(=O)N[C@@H]2C(=O)N[C@H](C(C)C)C(=O)N3CCC[C@H]3C(=O)N(C)CC(=O)N(C)[C@@H](C(C)C)C(=O)O[C@@H]2C)c(N)c1=O (I: T[dV]P[Sar][NMeV] / II: T[dV]P[Sar][NMeV]; ester I:1-I:C, II:1-II:C; linker I:N-II:N via Actinocin(9to1))
- Potency (UISO): 3.3 nM (active)

Structure (SMILES): CC1(C)O[C@@H]2C[C@H]3[C@@H]4CCC5=CC(=O)CC[C@]5(C)[C@@]4(F)[C@@H](O)C[C@]3(C)[C@]2(C(=O)CCl)O1
- Potency (UISO): inactive
- Potency (WaGa): inactive
- Potency (C33A): inactive
- Potency (CAOV3): inactive
- Potency (CASKI): inactive
- Potency (Es-2): inactive
- Potency (HeLa): inactive
- Potency (Hek293T): inactive
- Potency (JEG-3): inactive

Structure (SMILES): CCCN1CCCC[C@H]1C(=O)Nc1c(C)cccc1C
- Potency (UISO): inactive
- Potency (WaGa): inactive
- Potency (C33A): inactive
- Potency (CAOV3): inactive
- Potency (CASKI): inactive
- Potency (Es-2): inactive
- Potency (HeLa): inactive
- Potency (Hek293T): inactive
- Potency (JEG-3): inactive
- Potency (OV90): inactive

Structure (SMILES): Cc1cc(O)c(C(C)C)cc1Cl
- Potency (UISO): inactive
- Potency (WaGa): inactive
- Potency (C33A): inactive
- Potency (CAOV3): inactive
- Potency (CASKI): inactive
- Potency (Es-2): inactive
- Potency (HeLa): inactive
- Potency (Hek293T): inactive
- Potency (JEG-3): inactive
- Potency (OV90): inactive

Structure (SMILES): O=C(Nc1ccc(Oc2ccc(Cl)cc2)c(Cl)c1)c1cc(I)cc(I)c1O
- Potency (UISO): inactive
- Potency (WaGa): inactive
- Potency (C33A): inactive
- Potency (CAOV3): inactive
- Potency (CASKI): inactive
- Potency (Es-2): inactive
- Potency (HeLa): inactive
- Potency (Hek293T): inactive
- Potency (JEG-3): inactive
